# Compound activity (PubChem BioAssay)
# EBV LMP1 NFkB – EBV LMP1-driven NF-kappaB luciferase reporter inhibitors, primary screen, cell-based, luminescence, single point. LMP1-induced NF-kappaB luciferase reporter cells. inhibition, % at 12.5 µM. 0.69% of 350,000 active; in the data active means inhibition above about 41%;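 further: 0% = neutral control wells and 100% = reference inhibitor control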
# Shn3 inh set2 – reduction of Shn3 3'UTR firefly luciferase signal, primary screen, Schnurri-3 inhibitor project, cell-based, Clone20 osteoblasts, set 2; Clone20 osteoblast Shn3 3'UTR firefly luciferase, 24 h; inhibition, % at 12.5 µM; 0.52% of 360,000 active; AID 588674, 2011;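 active means mean inhibition of at least 75% with every replicate also reaching 75%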;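 further: 0% = median of neutral control wells and 100% = pilot-screen positive control compound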
# TRPM1 prom inh – inhibitors of MITF-dependent TRPM1 promoter reporter, primary screen, cell-based, SK-MEL-5, single point, luciferase; 0.83% of 330,000 active; AID 488899, 2010; SK-MEL-5 TRPM1 promoter luciferase, 24 h; inhibition, % at 12.5 µM;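 active means mean inhibition across replicates of 60% or more, whatever share of single replicates reaches that level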
# HIF-2a inh – HIF-2a reporter inhibitors, primary screen, luminescence, 786-0 RCC cells. 0.72% of 360,000 active. inhibition, % at 18.8 µM. 786-0 RCC cells HIF-2a reporter, luciferase luminescence, overnight. AID 624352, 2012;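 active means inhibition of the luminescence signal of 40% or more relative to plate controls, in a single-dose primary screen at 18.75 µM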
# PAX8 reporter – inhibitors of PAX8-driven TPO luciferase reporter, primary screen, RMG-I cells, single concentration; SteadyGlo, 24 h; 1.2% of 360,000 active; inhibition, % at 12.6 µM;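 active means mean replicate inhibition at least 60% with every replicate also reaching 60%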;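 further: luciferase light reporting Pax8 driven TPO promoter activity; plate controls were median of neutral control wells for no effect and mitoxantrone controls for full effect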
# Peg3 promoter – Peg3 promoter-driven luciferase inhibitors, primary screen, cell-based, HeLa, luciferase luminescence; inhibition, % at 20 µM; HeLa PEG-Prom luciferase reporter, overnight; AID 588405, 2011; 1.7% of 360,000 active;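 active means inhibition of at least 50% at 20 µM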
# * marks the source's active call; other numbers are inactive results; i = inactive; ? = inconclusive; . = no result given. Sampled rows, rich in hits. Any-hit rate of the full collection: about 2.8%.
SMILES,EBV LMP1 NFkB,Shn3 inh set2,TRPM1 prom inh,HIF-2a inh,PAX8 reporter,Peg3 promoter
CN(C)CC(=O)N[C@H]1CC[C@@H](CCNC(=O)C2CCCCC2)O[C@@H]1CO,.,.,.,.,-12,.
NS(=O)(=O)c1ccc(CCNC(=O)CSc2ccc(Cl)cc2Cl)cc1,0,-4,0,17,-8,22
O=C(CCCn1c(=O)c2cccn2c2cccnc21)N1CCN(c2ccccc2F)CC1,6,-2,0,9,-4,14
O=C(N/N=C/c1cccc2cccnc12)c1ccccc1O,5,92*,69*,7,45,41
COc1ccc(CN(C)C[C@H]2OCCCC[C@H](C)Oc3ccc(NS(=O)(=O)c4ccc(Cl)cc4)cc3C(=O)N([C@H](C)CO)C[C@H]2C)cc1,.,.,.,.,65*,.
CC(C)C#Cc1cnc2c(c1)C(=O)N([C@@H](C)CO)C[C@@H](C)[C@H](CN(C)C(=O)CC1CC1)O2,.,.,.,.,-7,.
C[C@@H]1CN([C@H](C)CO)C(=O)Cc2cc(NC(=O)CCCCCC(=O)Nc3ccccc3N)ccc2O[C@@H]1CN(C)Cc1ccc(Cl)c(Cl)c1,.,.,.,.,52,.
CCCCCn1c(N2CCOCC2)nc2c1c(=O)n(CC(N)=O)c(=O)n2C,64*,11,-4,10,.,-4
C[C@@H]1CN([C@H](C)CO)C(=O)c2cc(NC(=O)Cc3cn(C)c4ccccc34)ccc2O[C@@H]1CN(C)Cc1ccc2c(c1)OCO2,.,.,.,.,-10,.
CCN(CC)S(=O)(=O)c1cc(NC(=O)C2CCN(c3ncnc4sc(C)c(C)c34)CC2)ccc1Cl,37,89*,64*,21,72*,67*
CC(=Nc1ccccc1)C1=C(O)C(Cc2ccc(O)cc2)NC1=O (stereo not given),9,5,41,19,67*,-30
C[C@@H]1CN([C@H](C)CO)C(=O)Cc2cc(NC(=O)Cc3cn(C)c4ccccc34)ccc2O[C@@H]1CN(C)Cc1ccncc1,.,.,.,.,-2,.
COc1cccc(-c2ccc3c(c2)[C@@H]2[C@@H](CCN2C(=O)NC2CCCCC2)[C@@H](CO)N3C)c1,.,.,.,.,38,.
CC(=O)N1c2ccc(S(=O)(=O)N3CCC(C(=O)Nc4cccc(C)c4)CC3)cc2CC1C (stereo not given),14,65,14,6,12,6
O=C(NC1CCCCC1)C(c1ccc(F)cc1)N(Cc1ccco1)C(=O)CN1C(=O)c2ccccc2S1(=O)=O (stereo not given),-9,5,-6,4,102*,23
C=CCNc1ncnc2c1ncn2C1OC(CO)C(O)C1O (stereo not given),5,43,6,12,.,-22
O=C(CCCC(=O)c1ccc(O)cc1)c1ccc(O)cc1,-1,-81,-95,-265,-242,-282
C[C@@H]1CN([C@H](C)CO)C(=O)c2cc(NS(C)(=O)=O)ccc2O[C@@H](C)CCCCO[C@H]1CN(C)S(=O)(=O)c1ccc(Cl)cc1,.,.,.,.,-24,.
COCCCNc1nc2cc(OC)c(OC)cc2c2nc(-c3ccccc3)nn12,10,-3,-12,22,28,54*
Cc1cnc(C)c(Nc2nc(C(N)Cc3ccc(C(F)(F)F)cc3)cs2)n1 (stereo not given),.,48,.,12,9,108*
CCN(C(=O)c1cnc(N2CCN(c3ncccn3)CC2)c2ccccc12)c1cccc(Cl)c1,16,34,16,21,.,22
N=c1c2c(ncn1CCCO)Oc1c(ccc3ccccc13)C2c1ccccc1 (stereo not given),-4,-2,33,-9,9,73*
COc1cc(-c2nc(-c3ccccn3)no2)cc(OC)c1OC,-2,-98,-65,-160,.,-220
Cc1cccc(Nc2nc(N)nc(CCl)n2)c1,-27,7,-9,-21,90*,35
C[C@@H]1CN([C@H](C)CO)C(=O)c2cc(NC(=O)Nc3ccc(C(F)(F)F)cc3)ccc2O[C@@H](C)CCCCO[C@H]1CN(C)Cc1ccc2c(c1)OCO2,.,.,.,.,108*,.
SMILES,EBV LMP1 NFkB,Shn3 inh set2,TRPM1 prom inh,HIF-2a inh,PAX8 reporter,Peg3 promoter
COc1cc2c(O)c3c(c(-c4ccc5c(c4)OCO5)c2cc1OC)C(=O)OC3,-241,80,27,-6,.,81*
C[C@H]1CCCCO[C@H](CN(C)C(=O)Nc2cccc3ccccc23)[C@@H](C)CN([C@@H](C)CO)C(=O)c2cc(NS(=O)(=O)c3ccc(Cl)cc3)ccc2O1,.,.,.,.,82*,.
CCCCCCN1C[C@@H](n2cc(-c3ccc(F)cc3)nn2)[C@H](O)C[C@@H]1c1ccc(Cl)cc1,7,?,.,-84,89*,69*
CC(C)=CCc1c2c(c3occ(-c4ccc(O)cc4)c(=O)c3c1O)C=CC(C)(C)O2,11,43,15,7,.,-22
Cc1noc(C)c1S(=O)(=O)Nc1ccc2c(c1)C(=O)N([C@H](C)CO)C[C@@H](C)[C@@H](CN(C)C)OCCCC[C@H](C)O2,.,.,.,.,-26,.
O=C(O)Cn1ncc2ccccc2c1=O,-17,1,-19,9,-6,12
Cc1ccc(S(=O)(=O)Nc2ccc3c(c2)C(=O)N([C@@H](C)CO)C[C@H](C)[C@@H](CN(C)C(=O)Nc2ccc(C(F)(F)F)cc2)OCCCC[C@H](C)O3)cc1,.,.,.,.,79*,.
CO[C@@H]1CN(C)C(=O)c2cc(NC(=O)c3nc4ccccc4s3)ccc2OC[C@H](C)NC[C@H]1C,.,.,.,.,84*,.
COc1cccc(S(=O)(=O)N2CCCCN3[C@H](C2)[C@H](c2ccc(C#CCC(C)C)cc2)[C@@H]3CO)c1,.,.,.,.,19,.
O=C1Cc2c([nH]c3ccc(Br)cc23)-c2ccccc2N1,-196,-97,-13,i,.,95*
Cc1ccc(S(=O)(=O)/N=C2\C=C(Nc3ccc(O)cc3)C(=O)c3ccccc32)cc1,88*,97*,99*,70*,.,105*
O=C(/C=C/c1ccccc1)NNC(=O)c1cccc(Cl)c1,-4,-38,-6,-4,.,-14
Cc1cc(C(=O)CSc2nnc(-c3cccs3)o2)c(C)n1-c1ccccc1,58*,15,39,0,18,25
COc1ccc(-n2cc(-c3ccc(OC(F)F)cc3)[n+]3c2CCCCC3)cc1,8,63,26,-2,86*,-13
O=C(Nc1ccc2c(c1)OCCO2)c1cccc2nc3ccccc3nc12,-8,52,73*,-71,.,42
CN(C)c1ccnc2c[cH-]cc12.[Fe].c1ccc(-[c-]2[c-](-c3ccccc3)[c-](-c3ccccc3)[c-](-c3ccccc3)[c-]2-c2ccccc2)cc1 (stereo not given),28,54,10,7,8,96*
O=C1N[C@@H](Cc2ccccc2)COC(=O)[C@H](Cc2ccc(F)cc2)C/C=C\C[C@H]1CC(=O)N(CCO)Cc1ccccc1,5,15,8,2,9,29
CC(C)C(=O)Nc1ccc2c(c1)C(=O)N(C)[C@@H]1CC[C@H](CC(=O)NCCCN(C)C)O[C@H]1CO2,.,.,.,.,-25,.
